Assay outcomes deposited in PubChem by National Center for Advancing Translational Sciences (NCATS).
HP1b binding inh = inhibitors of HP1-beta chromodomain binding to methylated histone tails; AlphaScreen HP1-beta / biotin-H3K9me3 peptide binding; P83916; AID 540317; 390,000 compounds, 0.56% hits; Potency, µM (titrated, usually from 114 µM), without a hit: at the highest dose activity change, negative = inhibition, actives largely listed as inhibitors; further: nearly all actives have a fitted effect of over 70% in size
Target sequence (P83916 whole entry, looked up): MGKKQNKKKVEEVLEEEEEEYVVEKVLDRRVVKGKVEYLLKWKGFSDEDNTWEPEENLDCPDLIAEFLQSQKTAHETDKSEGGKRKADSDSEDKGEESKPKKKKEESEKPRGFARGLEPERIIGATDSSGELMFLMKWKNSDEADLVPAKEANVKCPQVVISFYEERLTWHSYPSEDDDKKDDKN
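AlphaScreen: HP1-beta (50 nM) preformed 30 min with biotin-H3(1-18)K9me3 peptide (50 nM) in PBS pH 7.4, 0.01% Tween-20. Compound added for 30 min at RT, then streptavidin donor/nickel chelate acceptor beads (10 ug/mL) for 30 min.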
L3MBTL1 block = L3MBTL1 (human) inhibition | AlphaScreen L3MBTL1–H3K9me1 peptide binding | Potency, µM (titrated, usually from 57.1 µM), inactives show top-dose activity, negative = inhibition, usual class: inhibitors | 230,000 compounds, 0.66% hits | AID 485360; further: on the % scale 0 is the no-effect control and ±100 the full control effect; nearly all actives have a fitted effect of over 60% in size
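AlphaScreen proximity signal between nickel-chelate acceptor and streptavidin donor beads (final 10 ug/mL) reports binding of 50 nM L3MBTL1 to 75 nM biotin-H3 K9me1 peptide; complex incubated with compounds 30 min at room temperature; cefsulodin titration as control.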
BAZ2B block = BAZ2B (human) inhibition; AlphaScreen BAZ2B-H3K14Ac peptide displacement; AID 504333; 360,000 compounds, 4.4% hits; Potency, µM (titrated, usually from 114 µM), inactives show at the highest dose activity change, negative = inhibition, hits mostly inhibitors; Q9UIF8; further: on the % scale 0 is the no-effect control and ±100 the full control effect; nearly all actives have a fitted effect of over 60% in size
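BAZ2B 50 nM plus b-H3(5-23)K14Ac 50 nM, PBS pH 7.4/0.01% Tween-20, 30 min RT; compound added (max 110 uM), 30 min RT; streptavidin donor/Ni-chelate acceptor beads 10 ug/mL final, 20 min dark; AlphaScreen read.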
JMJD2A Tudor inh = blocks the human JMJD2A Tudor domain; O75164; AlphaScreen JMJD2A-Tudor / H3K4me3 peptide binding; Potency, µM (series often up to 114 µM), without a hit: at the highest dose activity change, negative = inhibition, usual class: inhibitors; 390,000 compounds, 4.4% hits; AID 504339; further: on the % scale 0 is the no-effect control and ±100 the full control effect; nearly all actives have a fitted effect of over 50% in size
G9a inh = blocks human histone lysine methyltransferase G9a. Q96KQ7. G9a H3K9 monomethylation, AlphaScreen, 2 h. Potency, µM (series often up to 102 µM), for inactives: top-dose activity, negative = inhibition, most hits filed as inhibitors. 350,000 compounds, 8.8% hits; further: on the % scale 0 is the no-effect control and ±100 the full control effect; nearly all actives have a fitted effect of over 75% in size
Target sequence (Q96KQ7 913-1193 limits assumed): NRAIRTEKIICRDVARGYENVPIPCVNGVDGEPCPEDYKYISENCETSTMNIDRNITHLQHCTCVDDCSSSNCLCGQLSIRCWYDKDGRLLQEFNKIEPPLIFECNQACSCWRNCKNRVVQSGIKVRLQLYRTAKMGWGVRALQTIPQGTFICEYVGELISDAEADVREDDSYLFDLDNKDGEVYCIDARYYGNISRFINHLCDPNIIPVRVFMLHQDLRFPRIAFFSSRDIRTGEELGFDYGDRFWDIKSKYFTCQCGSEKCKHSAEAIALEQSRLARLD
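AlphaScreen detection with an anti-monomethyl H3K9 antibody quantified product after a 2 h room-temperature reaction containing 500 nM biotinylated H3K9 peptide, 20 µM SAM and 20 nM enzyme, which had been preincubated 15 min with compound.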
Sfp inh = blocks B. subtilis Sfp PPTase activity. Q9F4F7. Biochemical Sfp PPTase activity, qHTS. Potency, µM, inactives show largest response in the series, negative = inhibition, hits mostly inhibitors. 310,000 compounds, 3.5% hits. AID 1490;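 further: the enzyme is Sfp with the accession as filed and its product quenches rhodamine fluorescence; 0% = enzyme reaction without inhibitor and -100% = no enzyme wells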
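Sfp 15 nM + cpd, 15 min RT; start w/ rhodamine-CoA 5 uM, BHQ-2-YbbR 12.5 uM (final); 50 mM Hepes pH 7.6, 10 mM MgCl2, 0.01% NP-40, 0.01% BSA; read 525/598 nm at 0 and 30 min.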
Numbers without * were called inactive; ? = inconclusive; . = no result shown; ! = not active in a repeat; [ ] = another dose, or the depositor's remark. In the library only some 12% were active in any assay of this set; here they are far more common. The call rests on the fitted dose curve; in most records, active means well fitted curve in the direction sought with a large enough effect; inconclusive means small, poorly fitted or top-dose-only effect, or another doubt; inactive means no such curve, though single readings can be large; an effect the other way counts as inactive or inconclusive. Potency means the concentration at half of the fitted maximal effect.

SMILES	HP1b binding inh	L3MBTL1 block	BAZ2B block	JMJD2A Tudor inh	G9a inh	Sfp inh
c1coc(-c2nn3c(Cn4nnc5ccccc54)nnc3s2)c1	-24.8%	-0.8%	-0.3%	-31.3%	?	44.7µM*
O=C(NNc1nc(-c2ccc(Cl)cc2)cs1)c1ccco1	?	-16.5%	?	-35.2%	?	-22.3%
CCCS(=O)(=O)c1nc(S(=O)(=O)c2ccc(C)cc2)c(N2CCN(CC)CC2)s1	24.0%	.	-16.6%	-14.5%	-6.4%	3.7%
Oc1c(C(c2ccc(Cl)cc2Cl)N2CCCC2)sc2nc(-c3ccco3)nn12 (stereo not given)	19.7%	.	-8.0%	-7.1%	10.2%[59 µM]	.
COc1ccc(CNc2ccccn2)c(O)c1	40.7%	44.3%	-8.0%	0.0%	.	19.0%
COc1ccc(S(=O)(=O)Nc2cccc3c2O[C@H](CN(C)S(=O)(=O)c2ccc(F)cc2)[C@H](C)CN([C@H](C)CO)C3=O)cc1	43.9%	1.6%	.	-11.7%	.	.
Cn1c(=O)c2c(-c3ccccc3)n(Cc3ccccn3)cc2n(C)c1=O	47.5%	.	50.1µM*	-29.3%	?	?
O=S(=O)(c1ccccc1)N1CCC2(CCCN(Cc3ccncc3)C2)CC1	.	.	.	.	-25.0%[12.7 µM]	18.4%
O=C(/C=C/c1ccc(Cl)cc1)NC(=S)NN1CCCCC1c1cccnc1 (stereo not given)	.	-7.3%	?	.	22.4µM*	-6.2%
CCC(=O)N[C@@H]1CCc2cccc(OC)c2C1	.	.	.	.	.	-6.1%
COc1cccc(-c2cc(C(=O)Nc3cc(Cl)ccc3O)on2)c1	-1.3%	.	?	?	12.6µM*	.
Cc1ccc(N2C(S)=C(C#N)C(=O)NC2c2cccs2)cc1 (stereo not given)	-1.0%	-7.1%	-29.4%	-26.5%	?	35.5µM*
CCOC(=O)Cc1ccc(NC(=O)NC(C)c2c(-n3cccc3)sc(C)c2C)cc1 (stereo not given)	-2.2%	.	?	?	?	.
CNc1ncnc2c1ncn2[C@H]1C[C@H](OP(=O)(O)O)[C@@H](COP(=O)(O)O)O1	.	.	.	.	20µM*!	.
COc1cc(NC(=O)C(OC(=O)CNC(=O)c2ccccc2)c2ccccc2)cc(OC)c1 (stereo not given)	.	.	.	-11.6%	.	.
Clc1ccccc1C=NNc1ccccn1	13.4%	.	.	-15.3%	.	.
OCCCc1nc2n(n1)C(c1ccccc1)C=C(c1ccccc1)N2 (stereo not given)	60.3%	.	-4.9%	-16.3%	39.8µM*	-6.5%
O=[N+]([O-])c1ccc(S(=O)(=O)N(CCCN2CCOCC2)Cc2cccs2)cc1	7.0%	.	50.1µM*	79.4µM*	35.5µM*	-8.4%
O=C1C(c2[nH]c3ccc(S(=O)(=O)O)cc3c2O)=Nc2ccc(S(=O)(=O)O)cc21	.	.	.	.	17.8µM*	22.4µM*
NC(=NCc1ccc2c(c1)OCO2)NC(=O)c1ccccc1	-21.8%	?	39.8µM*	?	?	?
COc1ccc(C)c2sc(NNC(=O)COc3ccccc3)nc12	.	-0.9%	-9.6%	.	?	56.2µM*
Cn1ccc(-c2cc(C(=O)O)c3ccccc3n2)n1	2.4%	9.6%	?	-12.0%	50.1µM*	-12.0%
CC(C)(C)c1ccc(S(=O)(=O)/N=C2\C=C(NS(=O)(=O)c3ccccc3)C(=O)c3ccccc32)cc1	?	.	28.2µM*	25.1µM*	10µM*	-8.9%
O=C(Nc1ccc(F)cc1)C1CCN(c2nc3ccccc3nc2C(F)(F)F)CC1	23.5%	.	1.7%	-3.6%	1.3%[59 µM]	.
COc1cc(C(=O)N/N=C/c2sc(=O)n(-c3ccccc3)c2Cl)cc(OC)c1OC	43.5%	-6.3%	-30.8%	-17.8%	-8.2%[59 µM]	10.0%
SMILES	HP1b binding inh	L3MBTL1 block	BAZ2B block	JMJD2A Tudor inh	G9a inh	Sfp inh
CC(C)(C)c1ccc(C(=O)NC(=S)NCC2CCCO2)cc1 (stereo not given)	18.1%	-6.0%	-29.9%	-15.2%	39.8µM*	-0.5%
CC1CCC2C(=O)N3C(CCC(C)[C@@H]3c3ccc(Br)cc3)C(=O)N2C1c1ccc(Br)cc1 (stereo not given in full)	.	.	.	.	.	-6.2%
CC(C)(C)NCC(O)COc1ccc(NC(=O)NC2CCCCC2)cc1 (stereo not given)	.	.	.	.	-37.0%[12.7 µM]	14.1%
O=C(O)C(Cc1c[nH]c2ccccc12)N1C(=O)C2C3c4ccccc4C(c4ccccc43)[C@@H]2C1=O (stereo not given in full)	9.7%	-6.6%	-27.4%	-21.1%	50.1µM*	17.1%
C/C(=N\NC(=O)c1ccccc1)c1ccc(-n2ccnc2)cc1	21.5%	?	9.9%	-15.6%	15.1%	3.7%
COc1ccc(Nc2nc(-c3ccc(OC)cc3)cs2)cc1	27.6%	.	-1.2%	-0.7%	-26.9%	-6.1%
S=C(c1ccccc1)N1CCN(C(=S)c2ccccc2)CC1	39.4%	2.6%	-29.0%	1.4%	?	1.3%
COC(=O)C(C(C)=O)C(NC(=O)NCc1ccccc1)c1ccccc1 (stereo not given)	.	.	.	.	.	-4.9%
Cc1ccc(S(=O)(=O)CCC(=O)OC(C)C(=O)Nc2ccc(N3CCOCC3)cc2)cc1 (stereo not given)	36.8%	0.1%	1.4%	0.6%	24.1%[12.7 µM]	.
C[C@H]1Cc2c(COc3ccccc3)nc3c(c2CO1)CN(C(=O)NCCc1c[nH]c2ccccc12)CC3	.	.	.	.	.	-11.0%
CCOC(=O)N1CCc2c(sc3c2c(=O)n(CCc2ccccc2)c(=O)n3Cc2ccc(F)cc2)C1	37.5%	.	?	-14.2%	?	.
CCOC(=O)[C@H]1[C@H]2COc3ccc(OC)cc3[C@@H]2N2C(=O)c3cc(OC)ccc3NC(=O)[C@@]12C	5.9%	-11.6%	-6.0%	-30.9%	-1.8%[2.33 µM]	.
NS(=O)(=O)c1ccc(NNC(=O)c2sccc2Cl)cc1	44.9%	.	33.0%	2.8%	7.08µM*	12.5%
CC(C)(C)c1ccc(C(=O)NCCOc2ccccc2)cc1	24.3%	-4.3%	?	-13.7%	.	-5.3%
COc1cc(Cl)c(C)cc1NC(=O)CSc1ncc(S(=O)(=O)c2ccc(C(C)(C)C)cc2)c(=O)[nH]1	-21.4%	.	25.1µM*	89.1µM*	-48.9%[59 µM]	.
COc1ccc(Cn2c(=O)[nH]c3cc(C(=O)NCCC(C)C)ccc3c2=O)cc1	26.2%	.	6.8%	8.5%	4.1%[59 µM]	.
COc1cc(CN2CCC(n3nccc3NC(=O)CCCc3ccccc3)CC2)ccc1F	78.4%	.	-11.5%[57.1 µM]	-7.8%	-0.4%	4.6%
C(=N\Nc1nc2ccccc2[nH]1)/c1cccc2cccnc12	10.2%	?	7.08µM*	14.1µM*	.	-7.8%
CC1CN(CCCOc2ccc([N+](=O)[O-])cc2)CC(C)O1 (stereo not given)	?	2.7%	-8.8%	14.1µM*	10µM*	-42.9%
COCCCNC(=S)N/N=C/c1ccc(N(C)C)cc1Cl	23.3%	-6.6%	-2.8%	5.2%	8.3%	2.7%
CCN(C(=O)COC(=O)c1nc(Cl)ccc1Cl)c1c(N)n(Cc2ccccc2)c(=O)[nH]c1=O	19.4%	.	.	-15.2%	.	.
CCCCn1c(N)c(N(C)C(=O)c2c(C)nn(-c3ccccc3)c2C)c(=O)[nH]c1=O	38.0%	-2.3%	.	-20.5%	.	.
